In PubChem BioAssay (NCATS) one finds Potency data, which are given here for 39 molecules.

The structures appear in SMILES notation. Active and inactive are the calls of the source. How the calls were made is not given here. Bounds are passed on as bounds.
Potency means the concentration at half of the fitted maximal effect.

This assay relates to HIV-1 nucleocapsid protein NCp7 (binding to TG oligonucleotide). Put plainly: HIV Nucleocapsid (AID 346).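 Further: potency is for inhibitors that block NC binding and lower polarization.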 The note with it: HIV-1 NC / fluorescein-TGTGTGTG probe, fluorescence polarization. The procedure, abridged: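 Fluorescence polarization binding of 100 nM HIV-1 NC to 10 nM fluorescein-labelled TG4xF oligonucleotide. Buffer was Hepes pH 7.5 with 250mM NaCl, 1uM ZnCl2, TCEP and 2-mercaptoethanol. Compounds were incubated 1 hr at room temperature before the read.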
With `Cc1noc(C)c1-c1cc(NC2CCNCC2)ncn1`, the Potency was > 20 µM (inactive). To `COc1ccccc1CN1CC[C@@]2(CCCN(C(=O)c3c(C)noc3C)C2)C1` belongs > 20 µM (inactive).

On to `O=C(c1ccncc1)N1CCC2(CCCN(c3ccccn3)C2)CC1`, for which the Potency was > 20 µM (inactive). Consider `O=C(Nc1ccccc1)N1CC2(CCN(C(=O)c3ccncc3)CC2)C1`, for which the Potency was > 20 µM (inactive).

On to `Cc1cnc(CNc2ncnc3ccc(-c4cccc(NS(C)(=O)=O)c4)cc23)cn1`, for which the Potency is > 20 µM (inactive).

Regarding `COCCn1c(=O)c(-c2cccc(C#N)c2)nc2cnc(N(C)C)nc21`, the Potency was > 4 µM (inactive). With `O=C(c1csnn1)N1CCC[C@@]2(CCN(c3ccccn3)C2)C1`, the Potency is > 20 µM (inactive). On to `COCCn1c(=O)c(C)nc2cnc(Oc3ccc(OC)cc3)nc21`, for which the Potency is > 20 µM (inactive).

For `COc1ccc(C(=O)N2CCC[C@@]3(CCN(c4cccc(-c5ccccc5)c4)C3)C2)cc1`, the Potency was > 20 µM (inactive). To `c1cncc(-c2nccc(NCc3cccs3)n2)c1` belongs > 20 µM (inactive). To `CN1CCN(c2nc(-c3ccoc3)nc3ccccc23)CC1` belongs > 20 µM (inactive); to `Cc1noc(C)c1-c1cc(NCc2ccccc2)ncn1`, > 20 µM (inactive).

`Cc1ccccc1-c1cncnc1N(C)Cc1ccco1`: the Potency was > 20 µM (inactive). Consider `O=C(c1ccncc1)N1CCC2(CCCN(C(c3ccccc3)c3ccccc3)C2)CC1`, for which the Potency was > 20 µM (inactive).

On to `COCC(=O)N1CCC2(CCCN(C(=O)Nc3cccc(F)c3)C2)CC1`, for which the Potency is > 20 µM (inactive). Consider `O=c1cnc2cnc(Nc3ccccc3)nc2n1Cc1cccs1`, for which the Potency is > 20 µM (inactive). In the case of `COc1ccc(Oc2ncc3nc(-c4cn(C)c5ccccc45)c(=O)n(CCC#N)c3n2)cc1`, the Potency is > 20 µM (inactive). Take `O=c1c(-c2cccs2)nc2cnc(N3CCOCC3)nc2n1CCc1ccccc1`: the Potency is > 20 µM (inactive). Consider `COc1ccc2[nH]cc(CCNc3ccnc(-c4ccc5c(c4)OCO5)n3)c2c1`, for which the Potency is > 20 µM (inactive). Regarding `c1nc(NC2CCNCC2)c2cc(-c3ccc4c(c3)OCO4)ccc2n1`, the Potency was > 20 µM (inactive). Turning to `COc1cccc(Cn2c(=O)c(-c3ccc(F)cc3)nc3cncnc32)c1`, the Potency was > 20 µM (inactive). For `CN(C)C(=O)c1ccc(-c2ccc3ncnc(N4CCNCC4)c3c2)cc1`, the Potency is > 20 µM (inactive). For `COc1ccc(C(=O)N2CCC3(CCCN(Cc4ccccc4)C3)CC2)cc1`, the Potency is > 20 µM (inactive). For the molecule `CCNc1ncc2nc(-c3ccc(OC)cc3)c(=O)n(CCC#N)c2n1`, the Potency is > 20 µM (inactive).

As to `O=C(c1ccco1)N1CCC2(CC1)CN(c1ncccn1)C2`, the Potency was > 20 µM (inactive). To `CC(C)NC(=O)N1CC[C@@]2(CCCN(C(=O)c3csnn3)C2)C1` belongs > 20 µM (inactive); to `COc1cccc(Cn2c(=O)c(CCc3ccccc3)nc3cnc(N(C)C)nc32)c1`, > 4 µM (inactive). As for `Cc1cnc(CNc2ccnc(-c3ccc(N(C)C)cc3)n2)cn1`, the Potency is > 20 µM (inactive). With `O=C(Nc1cccc(F)c1)N1CCCC2(CCN(C(=O)c3ccncc3)CC2)C1` the figure was > 20 µM (inactive); with `Cc1noc(C)c1-c1cncnc1-n1ccnc1`, > 20 µM (inactive); with `CN(C)C(=O)c1ccc(-c2nccc(-n3ccnc3)n2)cc1`, > 20 µM (inactive). As for `COc1ccc(-n2c(=O)c(-c3cccs3)nc3cnc(N4CCN(C)CC4)nc32)cc1`, the Potency was > 20 µM (inactive). In the case of `CN(Cc1ccco1)c1nc(-c2ccc3c(c2)OCO3)nc2ccccc12`, the Potency was > 20 µM (inactive). As to `CC(C)NC(=O)N1CCC2(CC1)CCN(C(=O)c1cnccn1)CC2`, the Potency is > 20 µM (inactive). Take `COc1ccc(-c2nc3cnc(N4CCNCC4)nc3n(CCC#N)c2=O)cc1`: the Potency was > 20 µM (inactive).

In the case of `COc1ccc2[nH]cc(CCNc3cc(-c4ccccc4Cl)ncn3)c2c1`, the Potency was > 20 µM (inactive). With `Cc1noc(C)c1-c1nc(Nc2ccc(F)cc2)c2ccccc2n1` the figure was > 20 µM (inactive). With `COc1cccc(-c2nccc(NCc3ccc(OC)cc3OC)n2)c1` the figure was > 20 µM (inactive). On to `O=C(c1ccco1)N1CCC2(CC1)CCN(c1ncccn1)CC2`, for which the Potency is > 20 µM (inactive).
